# In PubChem BioAssay (NCATS):
# Results filed as inconclusive are left out. A call without a number means that no potency is given here. A number with no mark means an inactive call. Calls of active or inactive are those of the source. The call rests on the fitted dose curve; in most records, active means well fitted curve in the direction sought with a large enough effect; inconclusive means small, poorly fitted or top-dose-only effect, or another doubt; inactive means no such curve, though single readings can be large; an effect the other way counts as inactive or inconclusive.
# Assays:
# [1] = target: Rap guanine nucleotide exchange factor 3 (Homo sapiens) (UniProt O95398); experiment: Confirmatory qHTS for antagonist of cAMP-regulated guanine nucleotide exchange factor 3 (EPAC1) (AID 1645880); further: nearly all actives have a fitted effect of over 55% in size; further: potency means the concentration at half of the fitted maximal effect
# Rap guanine nucleotide exchange factor 3 (Homo sapiens), sequence (O95398 whole entry, looked up): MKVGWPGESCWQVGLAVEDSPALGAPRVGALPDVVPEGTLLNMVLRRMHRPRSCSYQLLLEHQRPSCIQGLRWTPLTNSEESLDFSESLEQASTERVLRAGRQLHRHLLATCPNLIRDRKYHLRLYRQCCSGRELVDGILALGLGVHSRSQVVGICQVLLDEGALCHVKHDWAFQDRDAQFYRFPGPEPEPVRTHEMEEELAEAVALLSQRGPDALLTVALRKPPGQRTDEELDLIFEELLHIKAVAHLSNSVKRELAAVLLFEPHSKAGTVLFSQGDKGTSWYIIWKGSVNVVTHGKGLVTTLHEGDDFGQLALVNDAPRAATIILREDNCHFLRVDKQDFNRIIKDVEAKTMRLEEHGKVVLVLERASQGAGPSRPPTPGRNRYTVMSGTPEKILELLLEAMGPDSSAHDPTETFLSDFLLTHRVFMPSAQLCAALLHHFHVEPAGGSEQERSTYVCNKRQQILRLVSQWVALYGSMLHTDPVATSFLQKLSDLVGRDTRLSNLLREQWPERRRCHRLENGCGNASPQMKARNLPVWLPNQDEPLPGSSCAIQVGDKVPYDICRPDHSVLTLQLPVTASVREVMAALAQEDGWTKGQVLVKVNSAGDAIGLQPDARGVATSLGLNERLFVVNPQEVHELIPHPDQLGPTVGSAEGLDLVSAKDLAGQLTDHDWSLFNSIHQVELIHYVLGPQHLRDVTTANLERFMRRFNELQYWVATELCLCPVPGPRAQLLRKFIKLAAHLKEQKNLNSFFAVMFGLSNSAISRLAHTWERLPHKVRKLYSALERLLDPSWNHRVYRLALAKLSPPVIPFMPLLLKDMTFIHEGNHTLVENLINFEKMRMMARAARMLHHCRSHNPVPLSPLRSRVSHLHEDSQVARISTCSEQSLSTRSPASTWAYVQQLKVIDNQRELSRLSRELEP
# In short: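 Nucleotide exchange uses 100 nM EPAC1, 250 nM RAP1B-BODIPY-GDP and 50 uM GDP, with compounds in a concentration-titration series. After 5 min at room temperature, fluorescence (480 nm ex/540 nm em) is read every 5 min for 30 min. Data are normalized to control ATA and DMSO.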
# [2] = target: Rap guanine nucleotide exchange factor 3 (Homo sapiens) (UniProt O95398); experiment: Confirmatory qHTS for agonist of cAMP-regulated guanine nucleotide exchange factor 3 (EPAC1) (AID 1645881); further: nearly all actives have a fitted effect of over 75% in size; further: potency means the concentration at half of the fitted maximal effect;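 on activation: EPAC1 catalysed release of BODIPY-GDP from Rap1B seen as fluorescence loss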
# [3] = target: Rap guanine nucleotide exchange factor 4 (Homo sapiens) (UniProt Q8WZA2); experiment: Confirmatory qHTS for agonist of cAMP-regulated guanine nucleotide exchange factor 4 (EPAC2) (AID 1645884);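 further: nucleotide exchange releases bodipy-GDP from Rap1 and this lowers its fluorescence; nearly all actives have a fitted effect of over 65% in size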; further: potency means the concentration at half of the fitted maximal effect
# Rap guanine nucleotide exchange factor 4 (Homo sapiens), sequence (Q8WZA2 whole entry, looked up): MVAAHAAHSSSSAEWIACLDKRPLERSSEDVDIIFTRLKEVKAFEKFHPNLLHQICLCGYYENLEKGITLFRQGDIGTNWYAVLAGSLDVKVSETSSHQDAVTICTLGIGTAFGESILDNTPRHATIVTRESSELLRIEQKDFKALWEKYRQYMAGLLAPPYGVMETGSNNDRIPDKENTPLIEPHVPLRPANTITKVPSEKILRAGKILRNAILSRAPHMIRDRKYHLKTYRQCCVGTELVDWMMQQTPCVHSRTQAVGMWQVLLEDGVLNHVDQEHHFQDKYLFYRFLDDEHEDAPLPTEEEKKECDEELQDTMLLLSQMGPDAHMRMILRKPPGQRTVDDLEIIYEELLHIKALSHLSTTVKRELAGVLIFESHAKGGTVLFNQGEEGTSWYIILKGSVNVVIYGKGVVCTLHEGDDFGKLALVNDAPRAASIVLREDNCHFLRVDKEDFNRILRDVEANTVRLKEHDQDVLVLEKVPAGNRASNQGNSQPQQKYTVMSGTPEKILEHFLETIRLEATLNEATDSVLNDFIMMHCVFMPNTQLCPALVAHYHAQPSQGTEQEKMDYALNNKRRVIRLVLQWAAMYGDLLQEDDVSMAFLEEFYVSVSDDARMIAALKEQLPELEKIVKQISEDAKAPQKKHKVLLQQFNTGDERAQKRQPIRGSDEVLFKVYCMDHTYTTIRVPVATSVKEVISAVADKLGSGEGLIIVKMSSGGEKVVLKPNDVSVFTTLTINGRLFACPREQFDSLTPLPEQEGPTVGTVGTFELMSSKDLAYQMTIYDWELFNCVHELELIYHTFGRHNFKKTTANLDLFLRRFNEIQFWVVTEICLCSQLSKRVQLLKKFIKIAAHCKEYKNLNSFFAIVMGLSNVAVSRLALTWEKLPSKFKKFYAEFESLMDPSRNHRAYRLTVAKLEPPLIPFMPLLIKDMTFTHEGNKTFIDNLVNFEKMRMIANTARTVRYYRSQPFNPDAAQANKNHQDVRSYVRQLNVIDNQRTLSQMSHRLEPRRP
# [4] = target: Rap guanine nucleotide exchange factor 4 (Homo sapiens) (UniProt Q8WZA2); experiment: Confirmatory qHTS for antagonist of cAMP-regulated guanine nucleotide exchange factor 4 (EPAC2) (AID 1645885); further: nearly all actives have a fitted effect of over 25% in size; further: potency means the concentration at half of the fitted maximal effect
# [5] = target: Rap guanine nucleotide exchange factor 3 (Homo sapiens) (UniProt O95398); experiment: Counterscreen qHTS for antagonist of cAMP-regulated guanine nucleotide exchange factor 3 (EPAC1) (AID 1645888);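 further: fluorescence loss as bound BODIPY-GDP is released from Rap1B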
# In short: (§1)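 Rap1B–BODIPY-GDP (250 nM) with 50 uM GDP; compounds pin-transferred to 9.74 nM–152 uM final (activator) or from 7.32 nM upwards (inhibitor). Fluorescence Ex/Em 480/540 nm read at 5 and 30 min, then after adding cAMP or buffer, at room temperature.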
# [6] = target: Rap guanine nucleotide exchange factor 3 (Homo sapiens) (UniProt O95398); experiment: Counterscreen qHTS for agonist of cAMP-regulated guanine nucleotide exchange factor 3 (EPAC1) (AID 1645889); further: nearly all actives have a fitted effect of over 40% in size; further: potency means the concentration at half of the fitted maximal effect
# In short: as §1
SMILES,Potency [1],Potency [2],Potency [3],Potency [4],Potency [5],Potency [6],activation [3],"activity change, negative = inhibition [5]",activation [6],outcome [4]
COc1ccccc1C1SCCN1S(C)(=O)=O (stereo not given),inactive,inactive,inactive,inactive,inactive,inactive,–,–,–,–
CCOC(=O)/C(=C\c1ccc(N2CCC(c3ccccc3)=N2)cc1)C(C)=O,inactive,79.4 µM (active),–,inactive,–,12.6 µM (active),"15.2% [at 17.1 µM, percent relative to cAMP agonist control]",28% [at 30.8 µM],–,–
CN(C)c1ccccc1C(=O)N1CCCC(C(=O)c2ccc3ccccc3c2)C1 (stereo not given),inactive,inactive,–,inactive,–,–,"10.4% [at 17.1 µM, percent relative to cAMP agonist control]",-1.02% [at 30.8 µM],21.4% [at 30.8 µM],–
O=C(O)C(c1ccccc1)N1C(=O)/C(=C\c2ccc(-c3ccccc3Cl)o2)SC1=S (stereo not given),inactive,inactive,inactive,inactive,inactive,inactive,–,–,–,–
CCc1nc2c(OCc3ccc(C#N)cc3)cccn2c1N(C)C(=O)c1ccc(C)cc1,inactive,inactive,inactive,19 µM (active),inactive,inactive,–,–,–,–
O=C(/C=C/c1ccc([N+](=O)[O-])cc1)Nc1cccc(C(=O)Nc2ccccc2C(=O)O)c1,22.4 µM (active),inactive,–,inactive,–,–,"-2.89% [at 17.1 µM, percent relative to cAMP agonist control]",0.771% [at 30.8 µM],4.73% [at 30.8 µM],–
C=CC(=C)CC(NC)c1ccccc1 (stereo not given),inactive,inactive,inactive,84.9 µM (active),inactive,inactive,–,–,–,–
Cc1onc(-c2ccccc2)c1C(=O)c1c[nH]c(C(=O)NCCCN2CCOCC2)c1,inactive,inactive,–,inactive,–,–,"-2.44% [at 17.1 µM, percent relative to cAMP agonist control]",-20.3% [at 30.8 µM],-11.1% [at 30.8 µM],–
N#Cc1cc(C(=O)c2cc(F)ccc2O)cn(-c2nccs2)c1=O,inactive,100 µM (active),112 µM (active),inactive,inactive,39.8 µM (active),–,–,–,–
COc1cccc(C(c2nnnn2-c2c(C)cccc2C)N2CCN(C/C=C/c3ccccc3)CC2)c1OC (stereo not given),inactive,inactive,inactive,inactive,inactive,inactive,–,–,–,–
C=CCNC(=O)C1CC1(c1cccc(C)c1)c1cccc(C)c1 (stereo not given),inactive,inactive,inactive,inactive,inactive,inactive,–,–,–,–
COc1cc(OC)nc(Oc2cccc(Cl)c2C)n1,inactive,inactive,inactive,inactive,inactive,inactive,–,–,–,–
CN(C(=O)CSc1nc(-c2ccc(C(C)(C)C)cc2)c(C#N)c(=O)[nH]1)C1CCCCC1,42.6 µM (active),inactive,inactive,inactive,inactive,inactive,–,–,–,–
CC(OC(=O)CNC(=O)COc1ccccc1)C(=O)N(C)Cc1ccccc1 (stereo not given),inactive,inactive,–,inactive,–,–,"1.04% [at 17.1 µM, percent relative to cAMP agonist control]",-17.7% [at 30.8 µM],-1.24% [at 30.8 µM],–
O=C(CCCc1ccccc1)NCc1cn2ccsc2n1,inactive,inactive,inactive,inactive,inactive,inactive,–,–,–,–
COc1cccc(C2c3[nH]c4ccccc4c3CCN2Cc2ncc[nH]2)c1 (stereo not given),inactive,inactive,–,inactive,–,–,"1.64% [at 17.1 µM, percent relative to cAMP agonist control]",-8.75% [at 30.8 µM],15.1% [at 30.8 µM],–
COc1ccccc1Oc1ccnc2cc(Cl)ccc12,inactive,inactive,–,inactive,–,–,"3.38% [at 17.1 µM, percent relative to cAMP agonist control]",3.13% [at 30.8 µM],5.9% [at 30.8 µM],–
CCOc1c(OC)cccc1C(=O)NCC1(c2ccccc2)CCCC1,inactive,inactive,inactive,inactive,inactive,inactive,–,–,–,–
COCCNC(=O)CS(=O)Cc1nc(-c2ccc(Cl)cc2)oc1C (stereo not given),inactive,inactive,–,inactive,–,–,"3.09% [at 17.1 µM, percent relative to cAMP agonist control]",7.48% [at 30.8 µM],14.9% [at 30.8 µM],–
CN(C)S(=O)(=O)N1CCN(S(=O)(=O)N(C)C)CC1,inactive,inactive,–,inactive,–,–,"5.89% [at 17.1 µM, percent relative to cAMP agonist control]",-14.8% [at 30.8 µM],1.25% [at 30.8 µM],–

SMILES,Potency [1],Potency [2],Potency [3],Potency [4],Potency [5],Potency [6],activation [3],"activity change, negative = inhibition [5]",activation [6],outcome [4]
CCOC(=O)C1=NNC2(CC(=O)N(c3cc(C)cc(C)c3)C2=O)C1 (stereo not given),inactive,inactive,inactive,inactive,inactive,inactive,–,–,–,–
CN(CC(=O)Nc1cccc(F)c1)C(=O)CN1c2cccc3cccc(c23)S1(=O)=O,75.7 µM (active),inactive,inactive,inactive,inactive,inactive,–,–,–,–
Cc1ccc2oc(=O)n(CCOc3ccccc3Cl)c2c1,inactive,inactive,inactive,inactive,inactive,inactive,–,–,–,–
CC(=O)N1c2ccc(S(=O)(=O)N(C)Cc3ccco3)cc2CC1C (stereo not given),inactive,inactive,inactive,inactive,inactive,inactive,–,–,–,–
Cc1nc(N(C)Cc2ccccc2)c2c(C)c(C)sc2n1,inactive,inactive,–,inactive,–,–,"3.14% [at 17.1 µM, percent relative to cAMP agonist control]",-24.2% [at 30.8 µM],11.8% [at 30.8 µM],–
Cc1cc2ccccn2c1C(=O)c1ccc(C#N)cc1,inactive,inactive,inactive,inactive,inactive,inactive,–,–,–,–
CC(=O)Nc1ccc(C=NNc2ccc(S(=O)(=O)Nc3ccccc3C(=O)O)cc2[N+](=O)[O-])cc1,28.2 µM (active),inactive,–,inactive,–,–,"0.331% [at 17.1 µM, percent relative to cAMP agonist control]",0.935% [at 30.8 µM],13.4% [at 30.8 µM],–
CCOC(=O)c1ccc(N2C(=O)c3[nH]nc(-c4ccc(OCC)cc4)c3C2c2cccs2)cc1 (stereo not given),inactive,inactive,inactive,inactive,inactive,inactive,–,–,–,–
CCCCn1c(N)c(N(CC(C)C)C(=O)C2CCN(C(=O)c3ccc(Cl)cc3)CC2)c(=O)[nH]c1=O,inactive,inactive,inactive,inactive,inactive,inactive,–,–,–,–
CO/N=C(/COc1ccc(F)cc1)c1ccc(OC)cc1,inactive,inactive,–,inactive,–,–,"-0.137% [at 17.1 µM, percent relative to cAMP agonist control]",-12% [at 30.8 µM],2.57% [at 30.8 µM],–
C=CCn1c(O)c(N=NC(=O)CNC(=O)/C=C/c2ccc(OC)cc2)c2ccccc21,inactive,inactive,inactive,inactive,inactive,inactive,–,–,–,–
O=C(OCc1c(-c2ccccc2)ncc2ccccc12)c1ccccc1C(F)(F)F,inactive,inactive,inactive,inactive,inactive,inactive,–,–,–,–
COC(=O)CC1(C(=O)OC)Oc2ccc(Br)cc2C(=O)N1c1cc(Cl)cc(Cl)c1 (stereo not given),inactive,inactive,–,2.13 µM (active),–,0.0282 µM (active),"5.41% [at 17.1 µM, percent relative to cAMP agonist control]",-4.58% [at 30.8 µM],–,–
COc1ccc2nc(N3CCN(C(=O)C4CC4)CC3)sc2c1,inactive,inactive,inactive,–,inactive,inactive,–,–,–,inactive [at 12.7 µM]
O=C(Nc1ccc2nc(-c3ccc4nc[nH]c4c3)[nH]c2c1)c1cccs1,inactive,inactive,–,inactive,–,–,"3.61% [at 17.1 µM, percent relative to cAMP agonist control]",8.72% [at 30.8 µM],15.6% [at 30.8 µM],–
Cc1ccc(S(=O)(=O)N2[C@@H](c3ccc(Cl)c(Cl)c3)C(C(=O)O)=C[C@H]2CC2CCCC2)cc1,44.7 µM (active),inactive,–,inactive,–,–,"11.3% [at 17.1 µM, percent relative to cAMP agonist control]",-8.49% [at 30.8 µM],18.3% [at 30.8 µM],–
CC1=NN(c2nc(-c3ccc(Cl)cc3)cs2)C(=O)C1,25.1 µM (active),inactive,–,inactive,–,–,"4.56% [at 17.1 µM, percent relative to cAMP agonist control]",-0.482% [at 30.8 µM],11% [at 30.8 µM],–
CCCOc1c(OC)cccc1C1CC(=O)Nc2cc(OC)c(OC)c(OC)c21 (stereo not given),inactive,inactive,inactive,inactive,inactive,inactive,–,–,–,–
CCOc1cc(/C=N/NC(=O)c2ccc3c(c2)OCCO3)cc(Br)c1O,30.1 µM (active),inactive,inactive,inactive,inactive,inactive,–,–,–,–
COc1ccc(-c2oc3cccnc3c2C#CCO)cc1,inactive,inactive,inactive,inactive,inactive,inactive,–,–,–,–
